MsrA act = activators of bovine methionine sulfoxide reductase A; activation, % at 10.6 µM; 360,000 tested, 0.3% active; purified bovine MsrA, absorbance read-out; AID 602163; in the data active means activation above about 7.5%
PKA-R1A act = activators of PKA-R1A complex; PKA-R1A dissociation, Cy5-IP20 fluorescence polarization; scaled: DMSO 0%, 113 µM cGMP 100%; activation, % at 11.4 µM; 340,000 tested, 0.083% active; AID 504707;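 active means percent activation above the mean of all tested compounds plus 3 SD, cut at about 19% in these data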;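 further: higher means more PKAc released from R1A so a rise in polarization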
PKA-R2B activ = activates the human PKA-R2B holoenzyme complex; P22694+P31323; PKA-R2B holoenzyme dissociation, Cy5-IP20 fluorescence polarization; R2B truncated from residue 108, S112A mutant; 0% DMSO only, 100% 113 µM cGMP; activation, % at 11.4 µM; 340,000 tested, 0.079% active;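 active means activation above a cutoff set at the mean over all compounds plus 3 SD, cut at about 18% in these data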;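 further: higher means more holoenzyme dissociation and a rise in polarization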
Target sequence (P31323 whole entry, looked up, other chains not shown, the tested form may be a part): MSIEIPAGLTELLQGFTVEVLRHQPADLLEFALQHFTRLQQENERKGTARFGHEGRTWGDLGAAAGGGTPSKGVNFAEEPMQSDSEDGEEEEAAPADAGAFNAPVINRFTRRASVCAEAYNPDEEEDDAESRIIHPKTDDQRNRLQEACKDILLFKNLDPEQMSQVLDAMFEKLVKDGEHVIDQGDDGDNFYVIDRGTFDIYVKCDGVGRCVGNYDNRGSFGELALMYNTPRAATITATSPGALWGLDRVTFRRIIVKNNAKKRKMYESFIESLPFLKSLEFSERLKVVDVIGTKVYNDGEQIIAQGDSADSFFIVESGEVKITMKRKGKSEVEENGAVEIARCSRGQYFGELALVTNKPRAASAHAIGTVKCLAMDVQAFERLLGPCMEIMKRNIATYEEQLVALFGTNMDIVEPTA
MsrA inhibitor = bovine MsrA inhibition; purified bovine MsrA, absorbance read-out; inhibition, % at 15.5 µM; 360,000 tested, 0.75% active
MsrA inh confirm = confirmation of bovine MsrA inhibitors. purified bovine MsrA, absorbance read-out. shares compounds with MsrA inhibitor. inhibition, % at 15.5 µM. 2,300 tested, 41% active. AID 651822;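 further: coupled to thioredoxin reductase with NADPH and selenocystamine and DMSO as substrate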
Large screens that a line does not name were inactive (follow-up assays come after a bar, where shown). The list is not random: actives were taken first. Their share in the collection is about 1.1%. Unless noted, no stated cut-off is given here; in the data, active means inhibition above about 4.5%; inactive means the rest.

Nc1ccc(-c2nc3ncccc3o2)c(O)c1	MsrA inhibitor 9.8 | MsrA inh confirm 7.2
C=CCCC1CN(Cc2ccc(OC)cc2)S(=O)(=O)c2c(cccc2Sc2ccc(OC)c(OC)c2)O1 (stereo unspecified)	none (no result: MsrA act, PKA-R1A act, PKA-R2B activ)
COC(=O)[C@]12C[C@H](CC(=O)NCC34CC5CC(CC(C5)C3)C4)C(=O)N(Cc3ccc4c(c3)OCO4)C1=C[C@H](COCc1ccccc1)O[C@@H]2C	none (no result: MsrA act, PKA-R1A act, PKA-R2B activ)
COc1cc(/C=N/NC(=O)c2cc(-c3ccco3)nc3ccccc23)cc(OC)c1O	MsrA inhibitor 4.7 | MsrA inh confirm inactive
CN1/C(=C\C(=O)COC(=O)c2ccc(O)c(O)c2)C(C)(C)c2ccccc21	MsrA inhibitor 4.8 (no result: MsrA act, PKA-R1A act, PKA-R2B activ) | MsrA inh confirm inactive
C/C(=N\NC(=S)Nc1cccc(C)c1)c1cc2ccccc2o1	none
CCOc1ccc(-n2c(=O)c3sccc3n(Cc3ccc(C)cc3)c2=O)cc1	none
CCCCc1nc2cc(C(=O)N3CCCC3)ccc2o1	none
COc1ccccc1Cc1c(-c2ccc(Cl)cc2)nc2ccc(C)cn12	none (no result: MsrA act, PKA-R1A act, PKA-R2B activ)
CCN(CC)S(=O)(=O)c1ccc(N=Cc2c(C)c(C#N)c(=O)n(C)c2O)cc1	MsrA inhibitor 5.1 | MsrA inh confirm 7.3
COc1ccccc1NC=C1C(=O)OC(C)(C)OC1=O	MsrA inhibitor 5.5 | MsrA inh confirm inactive
N#CC(c1ccccc1O)N1N=C(c2ccccc2)CC1c1ccccc1 (stereo unspecified)	none
COc1cc(N2C[C@@]3(O)CC[C@@H](O)[C@@H](OC)[C@@H]3[C@@](C)(O)[C@@H]2CC=C(C)C)cc(OC)c1OC	none (no result: MsrA act, PKA-R1A act, PKA-R2B activ)
COc1ccc(/C=N/NC(=O)CN(C2=NS(=O)(=O)c3ccccc32)c2ccccc2)cc1	none
CC1(C)CCc2cc(-c3ccnc(=S)[nH]3)ccc2O1	none
COc1ccc(/C=N/NC(=O)c2ccc(CSc3nncn3C)cc2)cc1OC	MsrA inhibitor 4.8 | MsrA inh confirm inactive
COC(=O)[C@]12CCCCC=C1N(CCC1=CCCCC1)C(=O)[C@H](CC(=O)NCCCCc1ccccc1)C2	none (no result: PKA-R1A act, PKA-R2B activ)
C=CCn1c(O)c(CN2CCCCC2)c(C)c(C#N)c1=O	none
O=c1[nH]ncc(N/N=C\c2ccncc2)c1Cl	MsrA inhibitor 9.6 | MsrA inh confirm 6.0
Cc1ccc(N=Cc2ccc(N(C)C)cc2)cc1C	none
O=C(O)c1cccc(-c2ccc(/C=N/NC(=O)C3COc4ccccc4O3)o2)c1 (stereo unspecified)	MsrA inhibitor 4.7 | MsrA inh confirm inactive
CC(C)c1c(O)nc(SCC(=O)N2CCCCC2)[nH]c1=O	none
CCOC(=O)c1c(C)[nH]c(C(=O)N/N=C/c2ccc(Br)cc2)c1C	none
Cc1onc(-c2ccccc2)c1C(=O)N/N=C/c1ccc(O)c([N+](=O)[O-])c1	MsrA inhibitor 5.5 | MsrA inh confirm inactive
O=C(O)c1cccc(Nc2nc(-c3cccnc3)nc3ccccc23)c1	MsrA inhibitor 5.6 | MsrA inh confirm inactive
S=c1nc(-c2ccccc2Cl)n(Cc2cccnc2)c2c1CCCC2	MsrA inhibitor 5.9 | MsrA inh confirm 4.7
CN(C)c1ccc(/C=N/NC(=O)c2cccc(C(=O)N/N=C/c3ccc(N(C)C)cc3)n2)cc1	none
CN1CCN(C(=O)c2c(NC(=O)c3ccco3)sc3c2CCC(C(C)(C)C)C3)CC1 (stereo unspecified)	none
CC(=O)Nc1cccc(Oc2ccc(-c3noc(C)n3)cc2)c1	none
CN(C)C(=O)c1c(NC(=O)c2ccco2)sc2c1CCCCC2	none
COc1ccc(/C=N/Nc2ccc(C(=O)O)cc2)c(OC)c1OC	MsrA inhibitor 5.8 | MsrA inh confirm 5.5
CCOC(=O)N1CCN(/C=C(\C#N)c2nc3ccccc3s2)CC1	MsrA inhibitor 7.0 | MsrA inh confirm 5.2
COc1ccc(/C=N/Nc2cc(=O)n(C)c(=O)n2C)cc1OC	MsrA inhibitor 4.7 | MsrA inh confirm 4.7
COCCNC(=O)c1cc2cc3ccc(OC)cc3nc2o1	MsrA inhibitor 4.8 | MsrA inh confirm inactive
COc1cc(/C=N/Nc2nc(N3CCCC3)nc(N3CCCC3)n2)ccc1O	MsrA inhibitor 5.2 | MsrA inh confirm inactive
Cc1ccc(C(=O)NCCc2nnc3ccc(SCC(=O)Nc4ccccc4F)nn23)cc1	none
CC(C)(C)c1ccc2c(c1)OC(C(=O)N/N=C\c1ccc(-c3cccc(C(=O)O)c3)o1)CO2 (stereo unspecified)	none
COC(=O)CCN(Cc1cccc(OC)c1OC)S(=O)(=O)c1ccccc1Br	none (no result: MsrA act, PKA-R1A act, PKA-R2B activ)
Nc1[nH]c(C(=O)c2ccccc2)c(-c2ccc(Cl)cc2F)c1C(=O)NCCc1c[nH]c2ccccc12	none (no result: MsrA act, PKA-R1A act, PKA-R2B activ)
CN(C)c1ccc(/C=N/NC(=O)c2ccc(CN3CCOCC3)cc2)cc1Br	none (no result: PKA-R1A act, PKA-R2B activ)
O=C(CCNS(=O)(=O)c1cccc(C(F)(F)F)c1)NC1CC1	none
O=c1cccc(-c2ccc3ccccc3c2)o1	MsrA inhibitor 5.0 (no result: MsrA act, PKA-R1A act, PKA-R2B activ) | MsrA inh confirm inactive
C[C@H](CO)N1C[C@H](C)[C@H](CN(C)C(=O)C2CCCCC2)OCc2cnnn2CCCC1=O	none (no result: MsrA act, PKA-R1A act, PKA-R2B activ)
Cc1ccnc(NC(=O)c2cccc(OC(F)F)c2)n1	none
COc1ccc(-c2ccc3c(n2)CCCN3S(=O)(=O)c2ccccc2C)cc1	none (no result: MsrA act, PKA-R1A act, PKA-R2B activ)
CC(C)(C)OC(=O)N1CCN(C(c2ccnc3ccccc23)c2nnnn2-c2ccc3c(c2)OCCO3)CC1 (stereo unspecified)	none (no result: PKA-R1A act, PKA-R2B activ)
COc1ccc(NC(=O)CN(C)C(=O)/C=C/c2cn(-c3ccccc3)nc2-c2ccc(F)cc2)cc1	none
COCc1nnc(NC(=O)c2cc3ccccc3o2)s1	MsrA inhibitor 5.1 | MsrA inh confirm inactive
CN(C)c1ccc(C=Nc2cnn(C)c2C(N)=O)cc1	MsrA inhibitor 4.9 | MsrA inh confirm inactive
Cc1nonc1C1CCCN1Cc1cn[nH]c1-c1ccc(-c2ccccc2)cc1 (stereo unspecified)	MsrA inhibitor 29 | MsrA inh confirm 22
COc1ccccc1OCCC(=O)OCC(=O)NCc1ccc(F)cc1	none
Cc1cc(N2CCc3ccccc32)n2ncnc2n1	MsrA inhibitor 5.3 | MsrA inh confirm inactive
Cc1cc(O)cc(=O)n1-c1cc(C(F)(F)F)cc(C(F)(F)F)c1	none (no result: MsrA act, PKA-R1A act, PKA-R2B activ)
Cc1cc2nc(-c3ccc(SCC(=O)Nc4ccc(S(=O)(=O)N5CCCC5)cc4)nc3)[nH]c2cc1C	MsrA inhibitor 5.0 | MsrA inh confirm inactive
Cc1cc(-c2ccc(Cl)cc2)n2nc(N)nc2n1	none
CCCc1c(C)nn(C(=O)/C(C#N)=N/Nc2ccccc2[N+](=O)[O-])c1C	MsrA inhibitor 10 | MsrA inh confirm 6.9
Cc1ccc2nc(-c3ccc(SCC(=O)O)nc3)[nH]c2c1	MsrA inhibitor 8.9 | MsrA inh confirm 4.7
CCCCc1cc(=O)oc2c(CN(C)C)c(O)c(Cl)cc12	MsrA inhibitor 5.0 | MsrA inh confirm inactive
Cc1ccc(-c2nc(S(=O)(=O)c3ccc(C)cc3)c(SCC(N)=O)o2)cc1	none
Cc1nc2ccccn2c1C(=O)N/N=C/c1ccc([N+](=O)[O-])o1	MsrA inhibitor 5.2 | MsrA inh confirm inactive
COC(=O)C1=C(C)N(Cc2ccccc2C(F)(F)F)C(=NCc2ccc(C(F)(F)F)cc2)NC1c1cccc(Cl)c1 (stereo unspecified)	none (no result: MsrA act, PKA-R1A act, PKA-R2B activ)
COc1ccc(/C=N/Nc2nonc2N)cc1	none
O=[N+]([O-])c1ccc(NN=C(C2CC2)C2CC2)c([N+](=O)[O-])c1	none
O=C(O)CSc1c2c(nc3cc(C(=O)Nc4ccc(F)c(Cl)c4)ccc13)CCCC2	none
